# Test results: PubChem BioAssay (NCI)
# The panel holds about 83,000 compounds, 20% with a hit somewhere; the sample as a whole holds those more often.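 48-hour exposure, single concentration, 96-well plates; percent growth endpoint where 0 means no net growth. Active: below 10.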 Values without a mark were called inactive. Active and inactive are the calls of the source.
# How the values were obtained:
# Experiment in all cases: NCI-60 one-dose screen, 48 h (100 = growth as untreated, 0 = no growth, -100 = all killed)
# Settings in all cases: 10 µM unless noted
# [1] = system: SR leukemia
# [2] = system: RPMI-8226 leukemia
# [3] = system: OVCAR-8 ovarian
# [4] = system: OVCAR-5 ovarian
# [5] = system: OVCAR-4 ovarian
# [6] = system: SK-OV-3 ovarian
# [7] = system: IGROV1 ovarian
# [8] = system: NCI/ADR-RES ovarian
# [9] = system: T-47D breast
# [10] = system: BT-549 breast
# [11] = system: MDA-MB-435 melanoma
# [12] = system: SW-620 colon
# [13] = system: MCF7 breast
# [14] = system: HCT-116 colon
# [15] = system: HCC-2998 colon
# [16] = system: KM12 colon
# [17] = system: OVCAR-3 ovarian
# [18] = system: HS 578T breast
SMILES,growth [1],growth [2],growth [3],growth [4],growth [5],growth [6],growth [7],growth [8],growth [9],growth [10],growth [11],growth [12],growth [13],growth [14],growth [15],growth [16],growth [17],growth [18]
COc1ccc(C(=O)C(=O)c2ccccc2)cc1,95.9%,103%,105%,101%,100%,103%,102%,104%,104%,112%,95.1%,100%,103%,105%,104%,102%,,
C/C(Cc1ccccc1)=N\O,101%,83.3%,107%,107%,117%,128%,,107%,117%,107%,98.3%,98.4%,107%,101%,,103%,,
Cc1ccc(C)c(CN(C)C)c1O,118%,121%,98.2%,102%,,107%,110%,99.3%,120%,99.2%,109%,97.1%,102%,112%,102%,97.4%,113%,105%
Clc1ncnc2nc[nH]c12,102%,88.8%,102%,101%,103%,,,103%,90.7%,101%,106%,103%,94.9%,102%,89.6%,105%,98.1%,98%
CN(C)c1ncnc2c1cnn2C,109%,89%,94.7%,97.5%,102%,,,99.9%,88.2%,99.9%,103%,98.7%,94%,105%,98%,104%,104%,99.1%
Cc1cc2nc(C)c(C)nc2cc1C,96.8%,89.5%,94.2%,95.3%,,99.5%,97%,101%,99.5%,100%,105%,111%,90.7%,112%,110%,108%,105%,108%
NNc1ncnc2nc[nH]c12,32.5%,13.4%,16.4%,63.7%,44.6%,,,,62.2%,,51.3%,41.6%,33%,24%,78%,46%,79%,84.8%
CC(=O)NC(CCc1ccc(Cl)c(Cl)c1)c1cccc(O)c(=O)c1 (configuration not stated),6.21% (active),13.9%,13.9%,47%,24.5%,12.7%,,,17.7%,19.3%,21.5%,23.8%,19.3%,15.9%,22.6%,18.1%,20.1%,54.1%
Cc1[nH]c(=S)[nH]c(=O)c1C,97.9%,115%,89.8%,101%,,106%,104%,105%,115%,99.7%,105%,109%,,110%,103%,108%,118%,123%
CCOC(OCC)C(=O)c1ccccc1,132%,99.8%,89.8%,94.1%,,105%,105%,,103%,,109%,92.3%,94.4%,108%,112%,99.4%,99.9%,94.3%
